Results from PubChem BioAssay AID2102 (Southern Research Specialized Biocontainment Screening …, 2009).
Screen size: about 1,100 compounds; about 210 (19%) were called active. Not all results are given here. Potency and affinity values are given separately. Values without a mark were called inactive. How the calls were made is not given here.

experiment: host cell cytotoxicity, dose response, cytotoxicity control for SV40 T antigen inhibitor project, selected hits (AID 2102); conditions: Host cell viability cytotoxicity counter-screen; series mostly up to 50 µM; viability: at the top concentration;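 further: cells exposed to compounds for 72 hours; 100% = mean of untreated cell control wells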

Compound	viability [%]
COc1cc(/C=N\Nc2nc(-c3cccs3)c(NC(C)=O)s2)ccc1O	94
CCOc1cc(/C=N/Nc2nc(-c3cccs3)c(NC(C)=O)s2)ccc1O	85.7
CCN(CC)c1ccc(NC(=O)COC(=O)COc2ccccc2[N+](=O)[O-])cc1	112
CCOC(=O)C[n+]1c(C)sc2ccc(OC)cc21	111
CC(Nc1ccc(N2CCOCC2)cc1)C(=O)N1c2ccccc2CC1C (centres undefined)	90
COc1cc(/C=N/NC(=O)c2cccs2)ccc1O	88.6
CCOC(=O)c1cc(-c2ccc(N)cc2)sc1N	92.1
Oc1ccc(/C=N/N2CCN(c3ccccn3)CC2)cc1	103
CCN(CC)c1ccc(/C=N/O)cc1	106
COc1cc(/C=N/NC(=O)C2COc3ccccc3O2)ccc1O (centres undefined)	94.2
COc1cc(/C(C)=N/NC(=O)CSc2nc3ccccc3[nH]2)ccc1O	84.6
O=C(CC1SC(=O)N(c2ccccc2)C1=O)Nc1cccc2ccccc12 (centres undefined)	100
Cc1csc(N/N=C/c2ccc(O)c([N+](=O)[O-])c2)n1	91.6
CCN(CC)c1ccc(NC(=O)c2cccnc2)c(C)c1	93.7
CCN(CC)c1ccc(NC(=O)c2cccc(F)c2)c(C)c1	80.2
Oc1ccc(C=Nc2ccc(N3CCOCC3)cc2)c(O)c1	110
COc1cc(SC#N)ccc1N=Cc1c(C)[nH]n(-c2ccc(C)cc2C)c1=O	104
O=C1c2ccccc2NC2(CCCCC2)N1c1ccc(O)cc1	110
CCN(CC)c1ccc(NC(=O)CSc2nnc3nc(C)cc(C)n23)cc1	91.2
COC(=O)C1=C(O)/C(=C/c2cccc(OC)c2O)N=C1C	112
CN(C)c1ccc(NC(=O)CN2CCN(c3ccc(F)cc3)CC2)cc1	114
CC(=O)Nc1ccc(N2CCCCC2)cc1	116
COc1cc(/C=N/NC(=O)CNc2n[nH]c(=O)[nH]c2=O)ccc1O	101
COc1ccc(OC)c(CCNC(=O)Cn2sc3nc(C)cc(C)c3c2=O)c1	89.5
CCN(CC)S(=O)(=O)c1ccc(C(=O)Oc2coc(CSc3nc(C)cc(C)n3)cc2=O)cc1	83.4
FC(F)(F)C1CCCN(c2nsc3ccccc23)C1 (centres undefined)	81.8
Nc1ncc(N=Nc2cc(C(=O)O)ccc2Cl)s1	127
CCn1c(SCC(=O)c2ccc(O)c(O)c2)nnc1-c1ccccc1OC	88
COc1cc(/C=N/NC(=O)c2nnn(-c3nonc3N)c2-c2cccs2)ccc1O	87
